D3 antag – blocks the human D3 dopamine receptor | D3R cells, DiscoveRx beta-arrestin luminescence, antagonist mode; active compounds read low | max response, negative = inhibition, % | 360,000 tested, 2.5% active | AID 652054; in the data active = max response below about -50%; inconclusive = no clear call, values can overlap the other calls; note: % is set by controls: 0 for no effect and ±100 for the full control effect
Target sequence (P35462 whole entry, looked up): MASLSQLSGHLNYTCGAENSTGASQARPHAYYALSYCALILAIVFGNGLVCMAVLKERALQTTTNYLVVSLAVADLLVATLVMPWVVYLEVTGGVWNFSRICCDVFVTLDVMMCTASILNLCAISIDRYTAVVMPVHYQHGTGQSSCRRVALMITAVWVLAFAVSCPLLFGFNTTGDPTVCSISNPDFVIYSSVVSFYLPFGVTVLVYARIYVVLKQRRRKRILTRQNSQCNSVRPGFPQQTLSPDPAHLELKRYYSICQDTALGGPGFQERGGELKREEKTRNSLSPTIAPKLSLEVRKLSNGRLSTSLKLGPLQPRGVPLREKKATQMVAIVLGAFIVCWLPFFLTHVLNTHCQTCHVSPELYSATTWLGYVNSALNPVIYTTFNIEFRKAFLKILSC
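Cells expressing the human receptor were seeded at 1500 cells/well, incubated overnight at 37 degrees C in 5% CO2, then exposed to library compounds with dopamine controls for 90 minutes at 37 degrees C before luminescent detection.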
DRD3 agonist – agonists of human D3 dopamine receptor; P35462; D3R DiscoveRx beta-arrestin cells, luminescence, 90 min; max activation, %; 410,000 tested, 0.58% active; in the data active = max activation above about 30%; note: 0% is about no effect
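Cells at 1500/well, incubated overnight, then treated with pinned compounds (dopamine as control) for 90 min at 37 degrees C. DiscoveRx reagent added for 30 - 60 minutes at room temperature; luminescence read.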
KB-V1 MDR tox – kills drug-selected multidrug resistant KB-V1 cells. KB-V1 MDR cells viability, CellTiter-Glo, 72 h. Potency, µM (series often up to 46.1 µM), usual class: cytotoxic. 400,000 tested, 3.4% active; note: potency is the fitted concentration of half-maximal effect; % is set by controls: 0 for no effect and ±100 for the full control effect; nearly all actives have a fitted effect of over 60% in size
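Drug-selected KB-V1 cells, grown in DMEM lacking phenol red with 10% FBS, receive compound titrations; after three days at 37 degrees C, surviving cell ATP is quantified by CellTiter-Glo luminescence and responses normalized and curve-fitted.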
KB-3-1 cytotox – kills parental KB-3-1 adenocarcinoma cells. 400,000 tested, 1.4% active. Potency, µM (highest dose often 46.1 µM), usual class: cytotoxic. KB-3-1 viability, CellTiter-Glo ATP luminescence, 72 h; note: potency is the fitted concentration of half-maximal effect; % is set by controls: 0 for no effect and ±100 for the full control effect; nearly all actives have a fitted effect of over 60% in size
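Luminescent ATP read-out (CellTiter-Glo) measures survival of drug-naive KB-3-1 cells after 72 h compound exposure at 37 °C. Titration series was screened from lowest to highest concentration, with DMSO vehicle plates as background controls.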
MCF10A rereplic – induces DNA re-replication in MCF 10a normal breast cells; 350,000 tested, 2.9% active; MCF 10A DNA re-replication, Hoechst nuclear intensity, 48 h; Potency, µM (highest dose often 46.1 µM), for the others: at the top dose activity, positive = re-replication, actives largely listed as activators; AID 624296; note: potency is the fitted concentration of half-maximal effect; % of control where 0% means no effect; nearly all actives have a fitted effect of over 50% in size
SW480 rereplic – induces DNA re-replication in SW480 colon adenocarcinoma cells. SW480 DNA re-replication, Hoechst DNA content imaging, 48 h. Potency, µM (top dose mostly 46.1 µM), without a hit: at the top dose re-replication activation, hits mostly activators. 340,000 tested, 1.8% active. AID 624297; note: potency is the fitted concentration of half-maximal effect; % of control where 0% means no effect; nearly all actives have a fitted effect of over 55% in size
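SW480 cells exposed to compounds for 48 hr at 37 C, 5% CO2, then Hoechst-stained 40 min. Nuclear DNA content imaged by fluorescence scanning (405 nm excitation, 500-530 nm emission); re-replication scored as increased high-intensity nuclei.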
Starred values were filed as active, the others as inactive; i = inactive; ? = inconclusive; . = no result given; [ ] = remark or other dose. An excerpt weighted towards active compounds, which were near 8.9% of everything screened. Unless noted, calls come from the whole dose curve; as a rule, active = well fitted curve in the direction sought with a large enough effect; inconclusive = small, poorly fitted or top-dose-only effect, or another doubt; inactive = no such curve, though single readings can be large; an effect the other way counts as inactive or inconclusive.

SMILES	D3 antag	DRD3 agonist	KB-V1 MDR tox	KB-3-1 cytotox	MCF10A rereplic	SW480 rereplic
CCN(Cc1ccccc1)C(=O)CN1C(=O)COc2ccc(S(=O)(=O)N(CC)CC)cc21	.	-18	i	i	.	.
CC(C)c1onc(C(=O)N2CCN(c3ccc(F)cc3)CC2)c1[N+](=O)[O-]	-3	0	i	i	0%	21µM*
CCC(=NCc1ccccc1)c1c(C(F)(F)F)[nH]n(-c2nc3ccccc3s2)c1=O	-60*	-10	i	i	-1%	-11%
CC1C(c2ccccc2)N(C)C(c2ccccc2)C(C)C1(O)C#Cc1ccccc1 (centres undefined)	5	2	?	?	23µM*	4%
COc1ccc(COc2cc(-c3cccc(OC)c3)nc3ccc(NC(=O)c4ccc(OC)cc4)cc23)cc1	20	-16	i	4.1µM*	2.3µM*	4.1µM*
COCc1cc(C)nc2sc(C(=O)Nc3ccccc3O)c(N)c12	.	7	.	.	.	.
Cn1nc(-c2ccc(NCCO)c([N+](=O)[O-])c2)c2ccccc2c1=O	9	5	i	?	-16%	4%
COc1ccccc1NC(=O)NCCN1CCN(c2cccc(Cl)c2)CC1	-92*	-7	i	i	-6%	-10%
Cc1n[nH]c(=S)n1/N=C/c1ccccc1OCc1ccc(Cl)cc1	-51*	-4	12µM*	?	6%	?
CCn1c(=O)cc(SCC(=O)N(C)Cc2ccccc2)c2ccccc21	-9	-5	4.6µM*	i	0%	-9%
CCC(C(=O)Nc1ccc(C(C)=O)cc1)n1cnc2nc3c(cc2c1=O)CCCC3 (centres undefined)	.	-9	i	i	.	.
CCCC(CCC)C(N)=O	.	58*	.	.	.	.
Oc1ccc(N2CCN(Cc3cc4c(cc3Br)OCCO4)CC2)cc1	-86*	-17	?	i	?	25%
O=C(N/N=C/c1cccs1)c1n[nH]c2c1CCC2	1	-1	?	5.8µM*	8.2µM*	12µM*
NC(=O)c1ccc(NC(=O)C2CCN(S(=O)(=O)Cc3ccccc3)CC2)cc1	.	-4	i	i	.	.
CC(CCN1CCN(c2ccccc2)CC1)c1ccccc1 (centres undefined)	-102*	-13	i	i	14%	1%
CN(c1ccccc1)S(=O)(=O)c1cccc(C(=O)Nc2ccc3c(c2)CCC3)c1	3	-1	5.8µM*	?	-21%	?
CCN1CCN(C(=S)c2ccc(SC)cc2)CC1	-85*	-11	i	i	-178%[0.0737 µM]	?
O=C(Nc1nc2c(s1)CCCC2)c1ccc(Br)s1	-67*	-26	5.2µM*	16µM*	0%	?
Cc1nc(-n2nc(C)c(Cc3ccc(Cl)cc3)c2C)sc1C(=O)N1CCC(C)CC1	.	-4	.	.	.	.
CCCN(CCC)C(=O)C(c1ccccc1)C1(O)CCCCC1 (centres undefined)	-13	-6	i	i	-3%	-5%
COc1ccc(CN2CCN(c3ccc(F)cc3)CC2)c(OC)c1OC	-26	-16	8.2µM*	?	-5%	?
Nc1nc(Cl)cc(N2CCC(c3cc(-c4ccc(Cl)cc4Cl)n[nH]3)CC2)n1	20	3	23µM*	?	?	?
CC#CC(=O)N1CCCC(Cc2cccc(OC)c2)(C(=O)OCC)C1 (centres undefined)	-9	11	i	i	5%	-3%
COc1ccc(OC)c(Nc2cc(-c3ccccc3)nc(N)n2)c1	0	-13	1.3µM*	1µM*	0.65µM*	2.6µM*
SMILES	D3 antag	DRD3 agonist	KB-V1 MDR tox	KB-3-1 cytotox	MCF10A rereplic	SW480 rereplic
O=C(CN1CCN(c2ccccc2)CC1)Nc1ccc(Oc2ccccc2)cc1	-17	12	23µM*	i	1%	-2%
CCn1c(-c2csc3c2CCCC3)n[nH]c1=S	2	2	?	i	-6%	-9%
COc1ccc(C(NC(=O)CN2CCCCCC2)c2ccc(OC)cc2)cc1	-53*	-28	i	i	8%	-18%
CCc1nnc(NS(=O)(=O)c2ccc(NC(=O)CCC(=O)OC)cc2)s1	9	-1	i	i	0.58µM*	-17%
O=C(c1cc([N+](=O)[O-])ccc1N1CCCCC1)N1CCCCC1	?	-6	16µM*	i	-4%	-9%
CN(C)CCNc1oc(-c2ccccc2Cl)nc1S(=O)(=O)c1ccccc1	-1	-15	i	i	15%	?
Cc1sc2nc(-c3ccccn3)[nH]c(=O)c2c1-c1ccccc1	-9	3	i	?	?	23µM*
CCCCNC(=O)O[C@H]1C[C@@H]2CCN3C(=O)CCC[C@H]([C@H]1CC)[C@H]23	6	12	i	i	2%	35%[9.22 µM]
COc1ccc2c(c1)c1c(c(=O)n(Cc3ccccc3)c(=O)n1Cc1ccccc1Cl)n2C	.	3	i	i	.	.
Cc1noc(C)c1S(=O)(=O)N(C)C[C@H]1Oc2ccc(NC(=O)NC(C)C)cc2C(=O)N([C@H](C)CO)C[C@@H]1C	6	-15	i	i	17%	-12%
Cc1cc(C)c(NC(=O)CN2C(=O)NC3(CCCCC3)C2=O)c(Cl)c1	-17	-20	i	i	2%	-4%
O=C(NCC(=O)N1CCCCCCC1)c1ccc(Cl)c(Cl)c1	-7	-1	i	i	.	.
COc1ccc(S(=O)(=O)NCc2ccc3c(c2)CCN3C(=O)c2ccccc2)cc1OC	.	6	.	.	.	.
Cc1cc(F)ccc1N1CCC(N2CCN(CCC(C)C)C(CCO)C2)CC1 (centres undefined)	?	-9	?	i	?	25%
O=C(Nc1ccc(F)c(Cl)c1)C1Cc2c(-c3ccc4c(c3)OCO4)ccnc2O1 (centres undefined)	26	9	i	i	.	.
O=C(Nc1ccc(Cl)cn1)c1ccccc1[N+](=O)[O-]	-29	-8	?	?	?	15µM*
O=C(c1ccccc1)c1ccc(OCCCN2CCCCC2)cc1	-83*	-2	i	i	?	-1%

Screening data (PubChem)
